In PubChem BioAssay AID2796 (The Scripps Research Institute Molecular Screening Center, 2010) one finds activation data, which are given here for 61 molecules.

In all, about 320,000 compounds went through this assay and about 8,000 (2.5%) were called active. The sample as a whole holds a higher share of actives than the screen did. A number with no mark means an inactive call. Cut-off read from the data, not from the text of the source: active = activation above about 47%; inactive = the rest.

For the assay, the target named is Aryl hydrocarbon receptor (Homo sapiens) (UniProt P35869). Kind of assay: AHR activators, primary screen, cell-based, luminescence, luciferase reporter, human (AID 2796).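 Note: 0% = vehicle wells and 100% = reference agonist.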 The note with it: AHR-responsive luciferase reporter cells, at 5 µM, stronger effect = higher value. On the technique in general: Reporter assays use an easily measured gene product as a stand-in for the process of interest.
Aryl hydrocarbon receptor (Homo sapiens), sequence (P35869 whole entry, looked up): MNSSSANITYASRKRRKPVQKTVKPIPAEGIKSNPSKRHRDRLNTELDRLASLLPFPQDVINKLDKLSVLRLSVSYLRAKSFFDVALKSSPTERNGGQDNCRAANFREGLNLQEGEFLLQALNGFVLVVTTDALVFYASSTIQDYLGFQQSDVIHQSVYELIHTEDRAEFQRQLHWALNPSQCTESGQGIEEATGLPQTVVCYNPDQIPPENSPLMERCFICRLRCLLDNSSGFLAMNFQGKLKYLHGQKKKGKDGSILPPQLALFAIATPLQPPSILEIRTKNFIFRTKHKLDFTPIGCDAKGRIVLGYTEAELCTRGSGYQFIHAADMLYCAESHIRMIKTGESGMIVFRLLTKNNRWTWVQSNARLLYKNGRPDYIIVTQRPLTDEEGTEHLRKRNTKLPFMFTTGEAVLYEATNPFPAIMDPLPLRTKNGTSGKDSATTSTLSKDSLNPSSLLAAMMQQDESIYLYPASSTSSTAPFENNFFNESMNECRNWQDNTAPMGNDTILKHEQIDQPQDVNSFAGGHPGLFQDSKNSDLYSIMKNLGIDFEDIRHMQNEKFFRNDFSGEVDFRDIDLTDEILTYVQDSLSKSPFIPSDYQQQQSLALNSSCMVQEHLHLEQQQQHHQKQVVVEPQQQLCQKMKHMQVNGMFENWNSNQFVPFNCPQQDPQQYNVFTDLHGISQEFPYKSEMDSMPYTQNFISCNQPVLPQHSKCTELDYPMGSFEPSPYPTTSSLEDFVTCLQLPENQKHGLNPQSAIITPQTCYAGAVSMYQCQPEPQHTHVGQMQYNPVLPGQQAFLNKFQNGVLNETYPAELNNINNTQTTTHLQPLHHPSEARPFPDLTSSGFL
Take `CCn1c(CN2C(=O)CSc3ccccc32)n[nH]c1=S`: the activation was 1.51%.
Regarding `Cc1ccc(C)c(N2CCN(C(=O)Cn3ncn4cccc4c3=O)CC2)c1`, the activation was 49.4% (active).
Consider `COc1ccc(C(CNC(=O)c2cccc(S(=O)(=O)Nc3ccccc3Cl)c2)N2CCOCC2)cc1` (stereo unspecified), for which the activation is 8.55%.
On to `CCCNC(=S)NC1CC2CCCC(C1)N2CC(C)C` (stereo unspecified), for which the activation was 2.13%.
In the case of `c1csc(CN2CCN(Cc3cccs3)C2c2cccs2)c1`, the activation is -2.12%.
The result for `COc1ccccc1NC(=O)c1cc(Cl)nc2ccccc12` reads 48.5% (active); that for `COc1ccc2nc(NC(=O)NC3CCCCC3)sc2c1`, 5.23%; that for `CCOC(=O)C1=NNC2(c3ccc(Cl)cc3)C(=O)N(c3cc(C)cc(C)c3)C(=O)C12` (stereo unspecified), 5.66%.
Under `C/C(=N\N)c1c(-c2ccccc2)c2cc(Br)ccc2[nH]c1=O` stands 2.69%; under `O=C(COc1ccc(-c2ccccc2)cc1)NN=C1CCCC1`, 52.1% (active).
The result for `O=C(COC(=O)c1cc(=O)[nH]c2ccccc12)Nc1nc(-c2cccc(Br)c2)cs1` reads 5%; that for `O=S(=O)(Nc1ccc(-n2cnnn2)cc1)c1ccc(Cl)cc1`, 1.5%.
Regarding `CCCCc1ccc(NC(=O)NCc2cccnc2)cc1`, the activation was 7.22%.
Turning to `COc1cccc(CC(=O)Nc2ccc(-c3csc(C)n3)cc2)c1`, the activation was -4.95%.
As to `CN(C)Cc1c(C#N)c2ccccc2n1C`, the activation is 1.2%.
Turning to `COc1ccc(Nc2ncc(F)c(N3CCOCC3)n2)cc1`, the activation was 22.4%.
In the case of `CC(=O)N1CC(C)c2scc(C)[n+]2-c2ccccc21` (stereo unspecified), the activation was -2.51%.
Take `S=c1[nH]nc(-c2cc(-c3ccsc3)n[nH]2)n1-c1ccccc1`: the activation was 84% (active).
As for `CCOC(=O)[C@H]1[C@H]2COc3ccccc3[C@@H]2N2C(=O)CN(Cc3ccccc3)C(=O)[C@@]12C`, the activation was 0.71%.
The result for `CCN1CN(Cc2ccccc2)CNC1=S` reads 2.74%.
For the molecule `O=[N+]([O-])c1ccc(F)cc1Oc1nc(-c2cccnc2)nc2ccccc12`, the activation is 62.5% (active).
Consider `COc1cc(NC(=O)c2cccs2)ccc1NC(=O)c1ccccc1Cl`, for which the activation was -11.1%.
As to `CN(C)c1nc(NN)nc(Nc2ccc(F)cc2)n1`, the activation is 76.4% (active).
Under `COCCN(CCOC)S(=O)(=O)NC[C@H]1O[C@@H](n2cnc3c(N)ncnc32)[C@H](O)[C@@H]1O` stands 0.98%; under `Cc1ccc(NC(=O)C2CCC(C(C)(C)C)CC2)cc1S(=O)(=O)N1CCOCC1` (stereo unspecified), 1.24%; under `COc1cccc(-c2cc(C(=O)N3CCN(c4ccccc4OC)CC3)no2)c1`, 2.67%.
With `O=c1ccnc(Nc2ccc(Cl)cc2)[nH]1`, the activation was 2.65%.
Under `O=C(C[n+]1cc(Br)cc2ccccc21)c1ccc(F)cc1` stands 58.6% (active).
As to `O=C(NCc1cccnc1)c1ccc(CS(=O)(=O)c2ccc(Br)cc2)o1`, the activation was 77.4% (active).
Under `CC(C)NC(=O)COCc1cc(-c2ccc3c(c2)OCO3)on1` stands 14.2%.
Regarding `Cn1c(=NC(=O)c2cnccn2)sc2ccccc21`, the activation is 13.9%.
Take `Cc1cc(C)c(/C=C2\C(=O)Nc3ccccc32)[nH]1`: the activation is 47% (active).
As for `COCCN1CCn2c(nc3cc(NS(C)(=O)=O)ccc32)C1`, the activation is 4.78%.
Under `COc1ccc2[nH]c(C(=O)Nc3ccccc3Cl)cc2c1` stands 21%.
Consider `CCn1c(=N)n(CC(=O)c2cccc(OC)c2)c2ccccc21`, for which the activation is 50.3% (active).
With `CCOC(=O)CSc1nc2ccc(C)cc2[nH]1`, the activation is 1.6%.
`CN(CC(=O)NCCc1ccc(S(N)(=O)=O)cc1)CC(=O)Nc1ccc(F)c(F)c1F`: the activation is 1.42%.
The result for `COc1ccc(CN2CCC(n3nccc3NC(=O)CCCc3ccccc3)CC2)cc1C` reads -8.72%.
Under `Clc1cccc(Cl)c1Cn1nnc(-c2cccs2)n1` stands 64.8% (active).
As for `COc1cccc2sc(NNC(=O)c3nc4ccccc4s3)nc12`, the activation was 86.3% (active).
For the molecule `CCCn1c(=O)c(C(=O)Nc2cc(C)ccn2)c(O)c2ccccc21`, the activation was 7.05%.
`CC1CN/C(=C\C(=O)c2ccc(Br)cc2)C(=O)N1` (stereo unspecified): the activation is -14.4%.
Under `COc1ccc([N+](=O)[O-])cc1NC(=O)CC1SC(=Nc2cccc(C)c2C)N(/N=C(\C)c2ccc(C)cc2)C1=O` (stereo unspecified) stands 2.69%.
`COC(=O)c1ccc([C@@H](O)[C@H](C)C(=O)CC(=O)OC(C)(C)C)cc1`: the activation is 1.52%.
On to `CCOC(=O)c1cc(C#N)c(N2CCCCC2)nc1-c1ccccc1`, for which the activation was 13.2%.
On to `CCN(CCCNC(=O)CSc1cc(=O)n(C)c2cc(Cl)ccc12)Cc1ccccc1`, for which the activation is -0.33%.
For `N#Cc1ccccc1NC(=O)c1ccc2c(c1)OCO2`, the activation was 32.1%.
On to `CC(=O)Nc1ccc(S(=O)(=O)NCC2CCC(C(=O)NCCc3ccccc3)CC2)cc1` (stereo unspecified), for which the activation is 0.11%.
The result for `CCOC(=O)c1ccc(NC(=O)c2ccc(NC(=O)C3CCCO3)cc2)cc1` (stereo unspecified) reads 3.91%.
The result for `CC(OC(=O)CN1C(=O)c2ccccc2C1=O)C(=O)c1ccccc1` (stereo unspecified) reads 0.4%.
For the molecule `Cc1c(CN2CCC(n3nccc3NC(=O)CCc3ccccc3)CC2)cnn1C`, the activation was 1.39%.
As to `CCC1(c2ccccc2)NC(=O)N(CC(=O)Nc2ccccc2C(=O)NC2CCCC2)C1=O` (stereo unspecified), the activation was 1.57%.
As for `Cc1cnc(C(=O)OCc2c(C)cc(C(C)(C)C)cc2C)cn1`, the activation is 3.96%.
Regarding `COc1cccc(NC(=O)Cn2cnc3sc(C)c(S(=O)(=O)N4CCN(C)CC4)c3c2=O)c1`, the activation is 3.14%.
Under `O=C(CN1CCN(c2ccc(Cl)cc2)CC1)c1ccccc1` stands 73.2% (active).
The result for `CCN(CC)C(=O)C(=O)Nc1cccc(Br)c1` reads 4.98%; that for `CCn1c2ccccc2c2cc(NC(=S)N3CCOCC3)ccc21`, 46%; that for `O=C(Nc1cccc2cccnc12)c1cccc(N2C(=O)CCC2=O)c1`, -2.04%.
As to `COCCN(Cc1ccccc1)C(=O)Cc1ccc(S(=O)(=O)N2CCOCC2)s1`, the activation was 0.03%.
In the case of `O=C(COC(=O)COc1ccccc1F)Nc1cccc(S(=O)(=O)N2CCCCC2)c1`, the activation is 0.3%.
Consider `O=C(NC1CCCC1)C(=O)c1c[nH]c2ccccc12`, for which the activation is -1.15%.
